Over roughly 33,000 sequences, “E-score (-0.5 to 0.5)” has its median near -8e-05; the highest 2% begin near 0.23. What follows is part of a selection rich in the highest values, with near analogues and random picks from the rest.

This assay concerns the target T1, Nrg2 (UniProt P38082).
T1 sequence: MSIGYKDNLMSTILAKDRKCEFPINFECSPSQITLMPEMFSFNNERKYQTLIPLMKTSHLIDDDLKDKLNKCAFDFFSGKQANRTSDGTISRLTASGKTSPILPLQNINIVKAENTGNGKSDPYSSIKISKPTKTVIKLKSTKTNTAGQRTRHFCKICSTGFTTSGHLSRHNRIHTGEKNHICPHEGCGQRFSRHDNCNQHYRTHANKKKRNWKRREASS
The assay can be described thus: PBM E-score (8-mer binding enrichment) (E-score (-0.5 to 0.5)); higher = stronger / more preferred TF binding. To be noted: protein concentration: 100 nM; construct: GST-full length. The method, boiled down: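 PURExpress in vitro transcription/translation supplied GST-tagged yeast transcription factors, either full-length or DNA-binding domain. Applied at about 100-200 nM to universal all-10-mer Agilent arrays double-stranded by primer extension, the bound protein was detected with fluorescent anti-GST. E-scores, modified Wilcoxon-Mann-Whitney statistics, were given by the Universal PBM Analysis Suite to ungapped eight-base words pooled with their reverse complements after masliner normalisation.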
As to AATAGTTC, the “PBM E-score” value was found to be 0.0571.
In the case of CAAGTGTA, the “PBM E-score” value was -0.0141.
Regarding ATCGTGAA, the “PBM E-score” value turned out to be -0.0316.
Regarding CCCACAAG, the “PBM E-score” value was -0.0136.
With AATTTCGA the figure was 0.0453; with AGCCAGCG, -0.0673; with AAAACCTA, 0.0556.
Regarding GTCCCTTA, the “PBM E-score” value was determined as 0.288.
Turning to ATGAGACA, the “PBM E-score” value was found to be 0.0867.
With GTTAACTA the figure was 0.273; with GCCTGAAA, 0.115; with AATCGCGG, 0.162.
AACTGCAT: the “PBM E-score” value stood at 0.232.
In the case of CACCTCCC it was -0.294.
In the case of CCCGCATA it was 0.168.
As for ACTTAGCT, the “PBM E-score” value was -0.202.
For the sequence ACGTTTCC, the “PBM E-score” value was determined as -0.16.
In the case of TACCTGAA it was 0.0117.
Turning to AACAATCT, the “PBM E-score” value is 0.0946.
As for CTATTCGC, the “PBM E-score” value was 0.0444.
TAAATATA: the “PBM E-score” value was 0.144.
As to CGCGACCA, the “PBM E-score” value is 0.23.
For ACAAAACC, the “PBM E-score” value stood at 0.246.
Turning to CAATTCGA, the “PBM E-score” value came to -0.135.
Regarding ACCTCGCG, the “PBM E-score” value was 0.116.
In the case of AAGGTCCA it was 0.073.
As for ATTCATAC, the “PBM E-score” value was 0.238.
Consider CTGCGCGC, for which the “PBM E-score” value stood at 0.306.
In the case of ACTGTGGA it was -0.109.
With GTCCCGTA the figure was -0.111; with GGGCGCCA, 0.191.
In the case of CGGGACCC, the “PBM E-score” value was -0.0126.
As to GCTATATA, the “PBM E-score” value is 0.0573.
Take CCCAGCAA: the “PBM E-score” value was 0.0725.
GATTTCGC: the “PBM E-score” value amounted to 0.281.
Turning to GGCCTAAC, the “PBM E-score” value was 0.0899.
In the case of CTATATAG, the “PBM E-score” value is 0.00641.
In the case of GCGCGATA it was 0.254; in that of CCTTCGCC, -0.31.
For the sequence CAACAAGG, the “PBM E-score” value is 0.186.
In the case of GTGAGCAA it was -0.0485.
In the case of CTATAGGA, the “PBM E-score” value amounted to -0.0776.
AAAGTTGT: the “PBM E-score” value was 0.297.
Turning to ACCATGGG, the “PBM E-score” value was found to be -0.0447.
Consider ATGAAGTA, for which the “PBM E-score” value is 0.0961.
In the case of GATTTCGA it was 0.00717.
As for CCCTGCGC, the “PBM E-score” value is 0.1.
Take CTGTAGGA: the “PBM E-score” value was 0.0349.
Turning to AGCAGACT, the “PBM E-score” value was -0.138.
As to AACTTATT, the “PBM E-score” value amounted to 0.256.
GCAATAGC: the “PBM E-score” value was 0.133.
As for CTGTAGTA, the “PBM E-score” value worked out at 0.245.
Take AAGAAGCC: the “PBM E-score” value amounted to 0.162.
Consider CGGGGCCC, for which the “PBM E-score” value is 0.221.
In the case of GACAAAAC, the “PBM E-score” value came to 0.274.
For the sequence ATTAATCA, the “PBM E-score” value is 0.171.
As to GTCCCACA, the “PBM E-score” value is 0.0612.
In the case of ACGACCAT it was -0.0998; in that of AACGAAAT, 0.251; in that of CATCTAAC, -0.152.
In the case of CGGGTAAG it was -0.13; in that of GCAGCGTA, -0.128.
For the sequence ACCCTGCA, the “PBM E-score” value was 0.376.
With ACAGAGGC, the “PBM E-score” value stood at -0.172.
AGTGAGGC: the “PBM E-score” value is -0.0681.
Consider CTAAGGAA, for which the “PBM E-score” value is 0.0506.
For ATCCAAAT, the “PBM E-score” value worked out at 0.0165.
Consider AGGGTCAG, for which the “PBM E-score” value was found to be -0.102.
With GGCGGGCA, the “PBM E-score” value was -0.0772.
With GATTCAAC, the “PBM E-score” value stood at 0.00265.
As for CAGCCAGC, the “PBM E-score” value worked out at -0.115.
For ACAACAGA, the “PBM E-score” value is -0.0576.
With CACGCGGG, the “PBM E-score” value was -0.0425.
For AGTAGATA, the “PBM E-score” value amounted to 0.249.
As to GTGCATCA, the “PBM E-score” value is 0.129.
For CGATTCGA, the “PBM E-score” value was 0.27.
For AATTGGGT, the “PBM E-score” value was 0.26.
Turning to GTACTAGA, the “PBM E-score” value amounted to -0.00429.
Consider AGCAAATC, for which the “PBM E-score” value is 0.147.
In the case of GGCTTCTA, the “PBM E-score” value amounted to -0.075.
In the case of ATACTGAC it was 0.146; in that of ATACAGGG, 0.274.
For the sequence AAAACTAT, the “PBM E-score” value turned out to be 0.0045.
Regarding ATAATATG, the “PBM E-score” value turned out to be 0.198.
Turning to CTTGATTC, the “PBM E-score” value stood at 0.0772.
Regarding CGCATGCG, the “PBM E-score” value came to 0.0387.
In the case of ATAATCAA it was 0.0599.
As for CAGGGAAC, the “PBM E-score” value is 0.0728.
Regarding CTGGGTCC, the “PBM E-score” value worked out at -0.288.
In the case of AGCAAACA, the “PBM E-score” value came to 0.0834.
Consider GCAGTGGC, for which the “PBM E-score” value amounted to -0.173.
For GCAGGGCC, the “PBM E-score” value was 0.101.
In the case of CTAGATGA, the “PBM E-score” value worked out at -0.0603.
GACAGACC: the “PBM E-score” value stood at 0.0299.
Turning to GAATATCA, the “PBM E-score” value was determined as 0.0654.
As to CATCATTC, the “PBM E-score” value turned out to be 0.0606.
On to GGAACTCA, for which the “PBM E-score” value is -0.0697.
Consider AATGCAAT, for which the “PBM E-score” value came to -0.287.
For AATGAAGT, the “PBM E-score” value is 0.23.
As for AGTGGTTC, the “PBM E-score” value was found to be -0.0506.
As to ATTTTCTC, the “PBM E-score” value was 0.106.
With CTTTACTC, the “PBM E-score” value is 0.144.
For AAAGATAA, the “PBM E-score” value is 0.112.
Turning to GAATCCTC, the “PBM E-score” value amounted to -0.1.
Consider ATAATCCG, for which the “PBM E-score” value is 0.0659.
For ACATAATA, the “PBM E-score” value is 0.295.
With CCACCAGA, the “PBM E-score” value stood at 0.0154.
As for CTGCTCGA, the “PBM E-score” value is 0.073.
Take ATCTTGCG: the “PBM E-score” value is -0.0421.

These data come from the supplement of paper PMC3334620.
